Peg3 prom inh-1 = Peg3 promoter activity inhibition. HeLa PEG-Prom luciferase reporter, luminescence, overnight. actives 1.7% (n = 360,000). inhibition, % at 20 µM;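 active = inhibition of at least 50% at 20 µM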
CF NFkB block = blocks PAF-induced NF-kB reporter in cystic fibrosis cells; KKLEB NF-kB-GFP reporter, GFP fluorescence overnight; inhibition, % at 5 µM; actives 0.86% (n = 360,000); AID 588850;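 active = at least 50% inhibition at 5 µM, scaled per plate between neutral and stimulator controls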;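 note: PAF is a Pseudomonas aeruginosa culture filtrate used as stimulus; plate controls were PAF-stimulated DMSO wells for no effect and unstimulated DMSO wells for full effect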
KKLEB tox = reduces viability of KKLEB cystic fibrosis airway cells | actives 0.36% (n = 360,000) | activity change (cytotoxicity), % at 5 µM | AID 602141 | KKLEB CF airway cells viability, ATPlite luminescence, overnight; hits give low values; cells stimulated with P. aeruginosa culture filtrate;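 active = corrected activity change at or below -50% at 5 µM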
MITF TRPM1 inh = reduces MITF-dependent TRPM1 promoter luciferase signal; actives 0.83% (n = 330,000); AID 488899; inhibition, % at 12.5 µM; SK-MEL-5 TRPM1 promoter luciferase, 24 h;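 active = mean inhibition across replicates of 60% or more, whatever share of single replicates reaches that level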
HIF-2a block = HIF-2a inhibition; 786-0 RCC cells HIF-2a reporter, luciferase luminescence, overnight; inhibition, % at 18.8 µM; actives 0.72% (n = 360,000); AID 624352;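 active = inhibition of the luminescence signal of 40% or more relative to plate controls, in a single-dose primary screen at 18.75 µM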
Shn3 inh set2 = Schnurri-3 reporter inhibition in Clone20 osteoblasts | Clone20 osteoblast Shn3 3'UTR firefly luciferase, 24 h | inhibition, % at 12.5 µM | actives 0.52% (n = 360,000) | AID 588674;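 active = mean inhibition of at least 75% with every replicate also reaching 75%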;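 note: 0% = median of neutral control wells and 100% = pilot-screen positive control compound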
Peg3 prom inh-2 = confirmation of Peg3 promoter inhibitors | inhibition, % at 20 µM | shares compounds with Peg3 prom inh-1 | HeLa PEG-Prom luciferase reporter, luminescence, overnight | actives 84% (n = 1,300);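 active = at 20 µM dose, 40% or more inhibition averaged across four replicates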
CF NFkB inh conf = CF NF-kB inhibition confirmation, single concentration; shares compounds with CF NFkB block; KKLEB CF airway cells, PAF-induced NF-kB-GFP fluorescence, overnight; inhibition, % at 5 µM; actives 64% (n = 1,300); AID 602472; in the data active = inhibition above about 40%;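 note: stimulus PAF is a Pseudomonas aeruginosa filtrate and not platelet activating factor; plate controls were DMSO wells with stimulus for no effect and unstimulated DMSO wells for full effect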
Mdm2 MdmX conf = Mdm2/MdmX (human) interaction inhibition, confirmed; inhibition, % at 8 µM; SaOS-2 split-luciferase Mdm2/MdmX complementation, luminescence; shares compounds with HIF-2a block; AID 504601; actives 99% (n = 740);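 active = mean inhibition of the luminescence signal across two replicates at or above 26 percent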
HIF-2a conf = confirmation of HIF-2a inhibitors. inhibition, % at 18.8 µM. actives 56% (n = 1,800). shares compounds with HIF-2a block. 786-0 RCC cells, HIF-2a luciferase reporter luminescence, overnight;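 active = mean inhibition across four replicates of at least 40 percent at the single tested concentration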
HIF-1a cs = HIF-1a inhibition counter-screen for HIF-2a hits; shares compounds with HIF-2a block; MiaPaCa-2 HIF-1a luciferase reporter, desferoxamine, overnight; inhibition, % at 18.8 µM; actives 72% (n = 1,800); AID 651589;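 active = mean inhibition of the reporter signal across four replicates at the single tested dose of 50% or more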
The depositor's hits bear a star; · = no result given. Only some compounds are listed: those with a hit (about 2.7% of all), similar ones and a draw of the others.

SMILES	Peg3 prom inh-1	CF NFkB block	KKLEB tox	MITF TRPM1 inh	HIF-2a block	Shn3 inh set2	Peg3 prom inh-2	HIF-2a conf	HIF-1a cs	others
Cc1ccc(/C=C2\SC(=S)N(CCCC(=O)Nc3ccccn3)C2=O)cc1	53.2*	16.1	0.6	79.3*	84.2*	72.4	74.6*	·	·	Mdm2 MdmX conf=93.5*
Cc1ccc(CNC(=O)c2cc3c(=O)n4ccccc4nc3n(Cc3ccco3)c2=N)cc1	-7.5	-0.8	-8.1	10.3	3.4	12.2	·	·	·
C(=N\Nc1nc2ccccc2[nH]1)/c1ccccn1	85.9*	-29.9	-43.0	83.2*	73.4*	89.1*	75.7*	-19.4	-36.1
Cc1cccc(C)c1NS(=O)(=O)c1ccc(NC(=O)c2ccc(Cl)c([N+](=O)[O-])c2)cc1	106.2*	-0.9	-2.7	-6.1	90.5*	17.7	98.5*	25.5	107.7*	Mdm2 MdmX conf=102.5*
Cc1cc(C)n2nc(SC(C)C(=O)N(C)C3CCCCC3)nc2n1 (centres undefined)	-2.8	5.2	0.0	-0.4	9.5	-6.2	·	·	·
Cc1ccc(-c2nnc(SCC(=O)Nc3ccccc3F)o2)cc1	88.6*	-11.2	-21.6	76.4*	77.2*	75.2	85.3*	88.7*	95.6*
CCc1cccc2c1NC(=O)C21N2CCCC2C(C(=O)c2ccc3ccccc3c2)C12C(=O)Nc1ccccc12 (centres undefined)	-71.5	9.8	-23.1	-25.7	-250.7	20.5	·	·	·
c1ccc(-c2nnc(NC3=NCCC3)o2)cc1	-106.6	-2.9	8.2	-24.7	-53.8	0.6	·	·	·
O=C(NCCc1c[nH]c2ccccc12)C(=O)c1c[nH]c2ccccc12	-23.9	-12.0	-5.0	-6.1	-33.1	13.7	·	·	·
CS(=O)(=O)c1ccc2nc(NC(=O)CCS(=O)(=O)c3ccccc3)sc2c1	71.2*	75.1*	0.3	19.1	19.0	9.5	46.6*	·	·	CF NFkB inh conf=63.6*
CN1OC[C@@H]2CN[C@H](c3ccc(-c4cc5ccccc5o4)cc3)C[C@@H]21	89.4*	-3.5	-45.5	·	90.3*	84.9	90.2*	95.7*	97.6*
CCC(C)[C@H]1CNCCN1CCc1cc(C(F)(F)F)cc(C(F)(F)F)c1 (some centres undefined)	2.4	-7.1	-1.2	19.3	1.8	-18.7	·	·	·
COC(=O)Nc1ccc(S(=O)(=O)NNC(=O)c2c(O)c3ccccc3n(C)c2=O)cc1	7.5	1.1	-6.8	26.4	21.7	11.1	·	·	·
COCCCNC(=O)CC1C[C@H](C(=O)N2CCCCC2)[C@@]2(CCc3ccccc3)c3[nH]c4ccc(OC)cc4c3CCN2C1=O (some centres undefined)	8.4	16.8	-7.0	7.1	10.9	8.7	·	·	·
O=C1CSC(=S)N1Cc1cccnc1	95.8*	20.6	-21.9	22.5	46.6*	19.0	50.1*	·	·	Mdm2 MdmX conf=100.7*
COCCn1c(C)cc(C2=NNC(=NC3CC3)SC2)c1C	104.4*	-19.3	-1.9	102.1*	92.6*	90.5*	95.3*	98.8*	105.3*	Mdm2 MdmX conf=101.0*
O=C(Nc1ccc(S(=O)(=O)NC2=NCCCCC2)cc1)c1ccc([N+](=O)[O-])s1	68.7*	39.0	-1.0	89.0*	59.9*	10.9	76.8*	21.0	106.1*
CC1CCCC(C)N1CCCNC(=O)C1CCCN(S(=O)(=O)N2CCCCC2)C1 (centres undefined)	-8.2	-12.6	4.2	·	11.2	6.3	·	·	·
COC(=O)c1nn(-c2ccc3c(c2)CCN3C(C)=O)cc1O	89.5*	-19.4	-1.3	72.2*	77.8*	62.4	83.6*	-130.8	46.3

Bioassay records from PubChem.
